According to PubChem BioAssay (Tox21):
Activity calls are given as the source filed them. Where a call stands in place of a potency, no number is given. The call rests on the fitted dose curve; in most records, active means well fitted activation curve with a large enough effect in the repeat runs; inconclusive means weak or mixed curves; inactive means flat fitted curve, though single readings scatter.

Assay: Caspase-3/7 induction in CHO-K1 cells by small molecules, qHTS assay (AID 1346980); further: nearly all actives have a fitted effect of over 15% in size
Conditions: CHO-K1 caspase-3/7 induction, Caspase-Glo luminescence, 17 h; series mostly up to 92.4 µM
Method in brief: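 Luminescent Caspase-Glo 3/7 read (30min, room temperature) quantified apoptosis induction. Cells were wild-type CHO-K1, treated with compound for 17hr at 37 C and 5% CO2.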

Q: Which Potency does the source give for `CC(C(=O)O)c1ccc2c(c1)Cc1cccnc1O2` (stereo not drawn) here?
A: The Potency was “inactive”.

Q: Which Potency does the source give for `Nc1ccccc1Nc1ccccc1` here?
A: Its Potency is “inactive”.

Q: Which Potency does the source give for `O=S(=O)(O)c1cc(Cl)c(Cl)cc1Cl` here?
A: The Potency was “inactive”.

Q: With `C=CC(=O)NC(C)(C)C` as the molecule, how does the Potency read?
A: Its Potency is “inactive”.

Q: Which Potency does the source give for `C=CC(C)(O)CC/C=C(/C)CCC=C(C)C` (stereo not drawn) here?
A: Its Potency is “inactive”.

Q: Which Potency does the source give for `CCCCCO` here?
A: The Potency was “inactive”.

Q: With `Cc1ccc(Cl)c(OCC(O)CNC(C)(C)C)c1` (stereo not drawn) as the molecule, how does the Potency read?
A: The Potency was “inactive”.

Q: With `CC(C)(C)c1cc(C=O)cc(C(C)(C)C)c1O` as the molecule, how does the Potency read?
A: The Potency was “inactive”.

Q: For `C(/C=C/C=C/Nc1ccccc1)=Nc1ccccc1`, which Potency is on record?
A: The Potency was “inactive”.

Q: Which caspase-3/7 activation does the source give for `CCCCCCCCCCCCCCCCCCCl` here?
A: The caspase-3/7 activation was -1.95% [at 8.39 µM] (inactive).

Q: With `C=C[Si]1(C)O[Si](C)(C=C)O[Si](C)(C=C)O[Si](C)(C=C)O1` (stereo not drawn) as the molecule, how does the Potency read?
A: The Potency was “inactive”.

Q: For `CCc1ccc(C(=O)C(C)CN2CCCCC2)cc1` (stereo not drawn), which Potency is on record?
A: Its Potency is “inactive”.

Q: Which Potency does the source give for `O=C(OCCOCCOCCOC(=O)c1ccccc1)c1ccccc1` here?
A: Its Potency is “inactive”.

Q: Which Potency does the source give for `O=C(O)CCc1nc2ccccc2[nH]1` here?
A: The Potency was “inactive”.

Q: For `CCc1c(C)[nH]c2c1C(=O)C(CN1CCOCC1)CC2` (stereo not drawn), which Potency is on record?
A: Its Potency is “inactive”.

Q: For `CC(C)C/C=C(\C=O)c1ccccc1`, which Potency is on record?
A: The Potency was “inactive”.

Q: With `c1ccc(CN(Cc2ccccc2)Cc2ccccc2)cc1` as the molecule, how does the Potency read?
A: The Potency was “inactive”.

Q: Which Potency does the source give for `C[C@H](CN1CCCC1)C(=O)c1ccc(C(F)(F)F)cc1` here?
A: Its Potency is “inactive”.

Q: For `O=C(Cl)c1ccc(F)c(Cl)c1`, which Potency is on record?
A: Its Potency is “inactive”.

Q: Which Potency does the source give for `C[C@]12CCC(=O)C=C1[C@@H]1C[C@@H]1[C@H]1[C@@H]3[C@@H]4C[C@@H]4[C@@]4(CCC(=O)O4)[C@@]3(C)CC[C@@H]12` here?
A: The Potency was “inactive”.

Q: For `O=C1OC(=O)C2CC=CCC12` (stereo not drawn), which Potency is on record?
A: The Potency was “inactive”.

Q: With `CC(C)Oc1ccccc1O` as the molecule, how does the Potency read?
A: The Potency was “inactive”.

Q: For `c1ccc(-c2ccc(-c3ccccc3)cc2)cc1`, which caspase-3/7 activation is on record?
A: The caspase-3/7 activation was -1.92% [at 19 µM] (inactive).
